PubChem BioAssay AID623868 (Vanderbilt High Throughput Screening Facility, 2012)
Out of some 2,100 compounds screened, about 760 (36%) were called active.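 Rule for the calls: active = thallium-flux fluorescence traces judged by eye to show enhanced or reduced glutamate response, manual score 1 or -1, so both directions (some results past the limit were not filed as active); inactive = the rest, including fluorescent or raised-baseline compounds.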 Only a sample is shown.

Assay: non-GIRK thallium flux modulation in mGlu8 cells, confirmation, counter-screen for GIRK activator project, cell-based, HEK-293 rmGlu8, no GIRK (AID 623868);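 note: extra codes mark interference with 3 for fluorescent and 4 for baseline rise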
Conditions: thallium flux fluorescence, at 10 µM, actives lie on both sides, codes: 1 enhancer, -1 blocker, 0 none, thallium stimulus containing EC20 glutamate
In the case of `CCOC(=O)/C(=C\C=C1/Sc2cc(OCC)c(OCC)cc2N1CC)C(C)=O`, the manual score is reported as 3 (inactive). With `O=C1Nc2cc(S(=O)(=O)N3CCCC3)ccc2N2CCCC12` (stereo not given) the manual score was 0 (inactive). In the case of `C/C(=N\NC(=S)NCCc1ccccc1)c1cccs1`, the manual score is reported as 3 (inactive). In the case of `CCc1nc(N2CCOCC2)c(C#N)c2c1CCCC2`, the manual score is reported as 0 (inactive). In the case of `CCN(C(=O)CSc1nc2ccccc2n1CCc1ccccc1)C1CCS(=O)(=O)C1` (stereo not given), the manual score is reported as 0 (inactive). In the case of `CC(C)NC(=S)N/N=C/c1cc(Br)ccc1O`, the manual score is reported as 1 (active). In the case of `CCOc1ccc2nc(/N=C/c3c(C)[nH]n(-c4ccccc4)c3=O)sc2c1`, the manual score is reported as 1 (active). With `CO/N=C(\Cn1ncc(N2CCCC2)c(Cl)c1=O)c1ccc(Cl)cc1` the manual score was 0 (inactive). In the case of `CCn1c(SCC(=O)c2cc(C)n(CC3CCCO3)c2C)nc2ccccc21` (stereo not given), the manual score is reported as 0 (inactive). In the case of `c1ccc2c(NC3CCCC3)nnc(NC3CCCC3)c2c1`, the manual score is reported as 0 (inactive). With `c1csc(CCNc2ncnc3sc4c(c23)CCC4)c1` the manual score was -1 (active). For `O=C(NNS(=O)(=O)c1ccccc1F)c1cccc(S(=O)(=O)N2CCOCC2)c1`, the manual score was 0 (inactive). With `CC1CCC/C(=N\NC(=O)COc2ccc(Cl)cc2Cl)C1` (stereo not given) the manual score was 0 (inactive). For `Fc1ccc(NC(=S)NCc2ccccc2Cl)cc1`, the manual score was 0 (inactive). In the case of `CCOC(=O)N1CCN(C(=O)CSc2nc3c(c(=O)n2-c2ccccc2OC)SCC3)CC1`, the manual score is reported as -1 (active). For `Cc1cc(C)cc(OCC(=O)N2N=C(C(F)(F)F)CC2(O)C(C)(C)C)c1` (stereo not given), the manual score was 0 (inactive). In the case of `O=C(c1cnn2c(C(F)(F)F)cc(-c3cccs3)nc12)N1CCN(Cc2ccccc2)CC1`, the manual score is reported as 0 (inactive). In the case of `CC1=CC(=O)OC1Cc1ccncc1` (stereo not given), the manual score is reported as 0 (inactive). With `CC(C)(C)NC(=O)C(c1ccncc1)N(C(=O)c1csnn1)c1ccccc1` (stereo not given) the manual score was 0 (inactive). For `CCOC(=O)CSc1nnc(-c2ccccc2OC)o1`, the manual score was -1 (active). With `O=C(Nc1ccccc1)c1ccccc1NS(=O)(=O)c1ccc(Cl)s1` the manual score was 0.5 (inactive). In the case of `CCN(C(=O)CN1CCN(c2ccccc2O)CC1)c1c(N)n(Cc2ccccc2)c(=O)[nH]c1=O`, the manual score is reported as 0 (inactive). With `CCn1c(-c2cc(-c3cccc(OC)c3)nc3ccccc23)n[nH]c1=S` the manual score was 0.5 (inactive). With `CC(/C=N/n1c(-c2ccccc2)n[nH]c1=S)=C\c1ccco1` the manual score was 1 (active). In the case of `O=C(Cc1cccs1)Nc1cccnc1`, the manual score is reported as 0 (inactive). In the case of `Brc1ccc(-c2nnc3c4ccccc4nc(N4CCOCC4)n23)cc1`, the manual score is reported as 0 (inactive). For `C=CCn1c(O)c(N=NC(=O)OC(C)(C)C)c2ccccc21`, the manual score was 1 (active). In the case of `CCc1ccc(/C=c2\s/c(=C\C(=O)C(C)(C)C)[nH]c2=O)cc1`, the manual score is reported as 0 (inactive). With `O=C(CNC(=S)NC(=O)c1ccco1)c1ccccc1` the manual score was 1 (active). For `O=C(NC(=S)Nc1ccccc1N1CCCC1)c1ccc([N+](=O)[O-])cc1`, the manual score was 1 (active).
